Holding throughout (experiment): DAPPL (digital affinity profiling via proximity ligation, sequencing); 10 mM Tris-HCl pH 7.5, 50 mM NaCl, 1 mM DTT, 4% glycerol, room temperature, 30 min; GST-TFs on glutathione beads, 16-mer random dsDNA library, 0.1% formaldehyde crosslink after washing; high values mean tight binding
The target in one assay is T1, FEV (Homo sapiens, UniProt Q99581 1-238).
T1 sequence: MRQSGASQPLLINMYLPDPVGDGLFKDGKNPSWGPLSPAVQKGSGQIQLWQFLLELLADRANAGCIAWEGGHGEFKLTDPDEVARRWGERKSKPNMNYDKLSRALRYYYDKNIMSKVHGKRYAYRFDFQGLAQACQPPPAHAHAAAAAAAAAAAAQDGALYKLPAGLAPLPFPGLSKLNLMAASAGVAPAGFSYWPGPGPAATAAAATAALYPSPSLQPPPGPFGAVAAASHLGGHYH
The note with it: protein: recombinant; tags: N-terminal GST; dsDNA, one strand shown. An outline of the steps:
(§1)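 Each value of binding signal is a hexamer's read frequency for a factor divided by the same hexamer's frequency in the tag-only sample. Barcoded, bead-captured GST fusions of human transcription factors made in yeast were pooled with that sample and incubated with 200 nmole of a random double-stranded 16-mer DNA library in Tris/NaCl/DTT/glycerol buffer at room temperature for 30 min. Washing, 0.1% formaldehyde crosslinking, proximity ligation, PCR and Illumina NextSeq500 sequencing followed.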

The target in the next assay is ETV5 (Homo sapiens, UniProt P41161 1-510). The note with it: protein: recombinant; tags: N-terminal GST; dsDNA, one strand shown. The method in brief:
as §1

For a further assay, the target named is HSF1 (Homo sapiens, UniProt Q00613 1-529). The note with it: protein: recombinant; tags: N-terminal GST; chain copies: 3; dsDNA, one strand shown. An outline of the steps:
as §1

Another assay concerns the target T2, SPIC (Homo sapiens, UniProt Q8N5J4 1-248).
T2 sequence: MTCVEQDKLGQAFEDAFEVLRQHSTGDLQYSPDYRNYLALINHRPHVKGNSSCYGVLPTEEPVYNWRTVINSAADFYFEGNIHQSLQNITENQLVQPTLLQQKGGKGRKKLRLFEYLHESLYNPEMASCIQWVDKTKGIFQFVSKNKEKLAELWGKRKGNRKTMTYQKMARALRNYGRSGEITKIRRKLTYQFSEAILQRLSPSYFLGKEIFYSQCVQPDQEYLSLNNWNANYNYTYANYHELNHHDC
The note with it: protein: recombinant; tags: N-terminal GST; dsDNA, one strand shown. The method in brief: as §1

A further assay concerns the target ELF4 (Homo sapiens, UniProt Q99607 1-663). The following applies: protein: recombinant; tags: N-terminal GST; dsDNA, one strand shown. An outline of the steps: as §1
A further assay addresses T3, ELK4 (Homo sapiens, UniProt P28324-2 1-405).
T3 sequence: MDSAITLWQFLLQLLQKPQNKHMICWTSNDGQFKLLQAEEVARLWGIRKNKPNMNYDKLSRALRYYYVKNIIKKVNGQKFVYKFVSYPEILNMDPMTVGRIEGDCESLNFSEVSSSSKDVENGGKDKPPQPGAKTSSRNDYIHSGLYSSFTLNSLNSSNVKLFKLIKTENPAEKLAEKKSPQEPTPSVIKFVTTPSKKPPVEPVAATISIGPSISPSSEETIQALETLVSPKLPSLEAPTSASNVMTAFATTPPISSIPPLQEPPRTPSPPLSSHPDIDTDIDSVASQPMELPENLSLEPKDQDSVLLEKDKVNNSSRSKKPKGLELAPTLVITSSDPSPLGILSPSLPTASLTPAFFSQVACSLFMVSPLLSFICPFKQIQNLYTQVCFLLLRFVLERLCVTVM
The following applies: protein: recombinant; tags: N-terminal GST; dsDNA, one strand shown. The method in brief:
as §1

A further assay deals with T4, ETV2 (Homo sapiens, UniProt O00321 1-342).
T4 sequence: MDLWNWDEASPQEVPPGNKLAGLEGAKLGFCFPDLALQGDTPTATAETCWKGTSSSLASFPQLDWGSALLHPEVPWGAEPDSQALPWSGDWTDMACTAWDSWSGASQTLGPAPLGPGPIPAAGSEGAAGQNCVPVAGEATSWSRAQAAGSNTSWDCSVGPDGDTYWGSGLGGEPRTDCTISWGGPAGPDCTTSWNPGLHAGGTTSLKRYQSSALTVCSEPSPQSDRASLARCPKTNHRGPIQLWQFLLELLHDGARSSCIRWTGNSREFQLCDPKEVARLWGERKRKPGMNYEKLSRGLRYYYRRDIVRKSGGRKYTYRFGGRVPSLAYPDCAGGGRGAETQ
The following applies: protein: recombinant; tags: N-terminal GST; dsDNA, one strand shown. The method in brief: as §1

The target of the next assay is T5, ELF3 (Homo sapiens, UniProt P78545 1-371).
T5 sequence: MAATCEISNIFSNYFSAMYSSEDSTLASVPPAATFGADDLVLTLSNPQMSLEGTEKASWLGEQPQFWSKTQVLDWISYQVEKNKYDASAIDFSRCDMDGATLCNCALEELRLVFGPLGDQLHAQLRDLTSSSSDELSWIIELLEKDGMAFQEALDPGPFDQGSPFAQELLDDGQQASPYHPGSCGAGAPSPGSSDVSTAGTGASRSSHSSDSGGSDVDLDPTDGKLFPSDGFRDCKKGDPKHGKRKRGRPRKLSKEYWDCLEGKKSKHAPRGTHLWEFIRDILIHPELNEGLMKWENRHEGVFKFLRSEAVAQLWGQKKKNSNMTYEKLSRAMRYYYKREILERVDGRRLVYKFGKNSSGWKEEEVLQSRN
The following applies: protein: recombinant; tags: N-terminal GST; dsDNA, one strand shown. An outline of the steps:
as §1

For a further assay, the target named is CRX (Homo sapiens, UniProt O43186 1-299). The following applies: protein: recombinant; tags: N-terminal GST; dsDNA, one strand shown. An outline of the steps:
as §1

The next assay deals with ETV1 (Homo sapiens, UniProt P50549 1-477). The following applies: protein: recombinant; tags: N-terminal GST; dsDNA, one strand shown. An outline of the steps: as §1
The next assay addresses T6, ERF (Homo sapiens, UniProt P50548 1-548).
T6 sequence: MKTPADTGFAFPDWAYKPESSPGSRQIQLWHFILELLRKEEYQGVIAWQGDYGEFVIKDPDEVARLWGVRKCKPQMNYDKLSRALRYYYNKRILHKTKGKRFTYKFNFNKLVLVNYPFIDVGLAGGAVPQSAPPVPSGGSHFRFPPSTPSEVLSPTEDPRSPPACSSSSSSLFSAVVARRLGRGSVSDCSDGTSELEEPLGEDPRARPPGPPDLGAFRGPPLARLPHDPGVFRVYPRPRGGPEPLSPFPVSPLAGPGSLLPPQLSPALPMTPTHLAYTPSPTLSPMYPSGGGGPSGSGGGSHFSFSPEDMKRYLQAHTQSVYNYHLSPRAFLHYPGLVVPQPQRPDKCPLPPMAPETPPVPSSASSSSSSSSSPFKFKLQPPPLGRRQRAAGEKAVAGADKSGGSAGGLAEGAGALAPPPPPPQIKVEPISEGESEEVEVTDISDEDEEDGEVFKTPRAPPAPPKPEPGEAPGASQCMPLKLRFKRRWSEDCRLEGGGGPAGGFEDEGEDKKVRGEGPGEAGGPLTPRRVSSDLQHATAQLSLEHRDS
The following applies: protein: recombinant; tags: N-terminal GST; dsDNA, one strand shown. The method in brief:
as §1

The next assay concerns the target T7, ETV3L (Homo sapiens, UniProt Q6ZN32 1-361).
T7 sequence: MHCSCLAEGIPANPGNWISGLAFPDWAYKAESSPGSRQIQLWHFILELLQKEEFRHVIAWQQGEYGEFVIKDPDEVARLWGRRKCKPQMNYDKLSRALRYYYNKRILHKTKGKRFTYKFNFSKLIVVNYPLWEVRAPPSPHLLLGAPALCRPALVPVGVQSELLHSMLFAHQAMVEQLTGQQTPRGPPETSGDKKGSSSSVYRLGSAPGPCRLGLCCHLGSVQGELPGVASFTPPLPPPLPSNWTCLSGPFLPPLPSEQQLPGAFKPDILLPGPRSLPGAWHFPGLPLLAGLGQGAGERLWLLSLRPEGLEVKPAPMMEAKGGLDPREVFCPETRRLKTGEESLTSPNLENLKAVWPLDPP
The following applies: protein: recombinant; tags: N-terminal GST; dsDNA, one strand shown. An outline of the steps: as §1

The next assay has as its target T8, ETS2 (Homo sapiens, UniProt P15036 1-469).
T8 sequence: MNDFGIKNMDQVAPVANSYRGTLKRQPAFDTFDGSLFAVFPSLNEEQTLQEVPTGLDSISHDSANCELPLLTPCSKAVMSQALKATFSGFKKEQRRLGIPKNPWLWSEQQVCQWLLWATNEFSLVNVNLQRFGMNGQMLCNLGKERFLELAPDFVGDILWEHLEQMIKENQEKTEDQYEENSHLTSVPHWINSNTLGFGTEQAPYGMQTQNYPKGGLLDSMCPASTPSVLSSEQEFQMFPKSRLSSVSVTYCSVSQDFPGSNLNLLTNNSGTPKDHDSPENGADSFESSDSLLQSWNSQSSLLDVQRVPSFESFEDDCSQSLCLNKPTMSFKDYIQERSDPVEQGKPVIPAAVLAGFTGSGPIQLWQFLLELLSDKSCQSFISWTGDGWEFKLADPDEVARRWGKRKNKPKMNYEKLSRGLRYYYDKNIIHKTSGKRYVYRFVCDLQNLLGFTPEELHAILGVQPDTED
The note with it: protein: recombinant; tags: N-terminal GST; dsDNA, one strand shown. An outline of the steps: as §1

The target of a further assay is T9, SPDEF (Homo sapiens, UniProt O95238 1-335).
T9 sequence: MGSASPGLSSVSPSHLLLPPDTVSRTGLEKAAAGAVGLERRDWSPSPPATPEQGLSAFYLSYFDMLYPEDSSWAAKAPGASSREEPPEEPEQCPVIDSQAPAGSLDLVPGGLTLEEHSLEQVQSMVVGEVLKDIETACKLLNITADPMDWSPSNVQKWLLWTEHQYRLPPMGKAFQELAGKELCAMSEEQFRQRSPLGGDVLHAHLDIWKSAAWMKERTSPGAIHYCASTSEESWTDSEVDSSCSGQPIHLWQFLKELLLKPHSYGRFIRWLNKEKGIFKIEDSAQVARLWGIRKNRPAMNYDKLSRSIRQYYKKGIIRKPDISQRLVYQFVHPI
The following applies: protein: recombinant; tags: N-terminal GST; dsDNA, one strand shown. An outline of the steps: as §1

The target in another assay is T10, ETV7 (Homo sapiens, UniProt Q9Y603 1-341).
T10 sequence: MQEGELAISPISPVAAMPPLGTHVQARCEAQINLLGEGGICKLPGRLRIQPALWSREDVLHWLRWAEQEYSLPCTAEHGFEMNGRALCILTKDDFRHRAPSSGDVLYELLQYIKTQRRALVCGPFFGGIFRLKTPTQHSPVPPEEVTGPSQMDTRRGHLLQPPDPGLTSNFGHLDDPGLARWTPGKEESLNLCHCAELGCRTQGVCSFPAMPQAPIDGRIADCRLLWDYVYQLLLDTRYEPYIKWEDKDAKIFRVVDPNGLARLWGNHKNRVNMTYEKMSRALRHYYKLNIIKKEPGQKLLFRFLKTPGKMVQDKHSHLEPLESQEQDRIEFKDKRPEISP
The note with it: protein: recombinant; tags: N-terminal GST; dsDNA, one strand shown. The method in brief:
as §1

A further assay addresses T11, ELF5 (Homo sapiens, UniProt Q9UKW6-2 1-255).
T11 sequence: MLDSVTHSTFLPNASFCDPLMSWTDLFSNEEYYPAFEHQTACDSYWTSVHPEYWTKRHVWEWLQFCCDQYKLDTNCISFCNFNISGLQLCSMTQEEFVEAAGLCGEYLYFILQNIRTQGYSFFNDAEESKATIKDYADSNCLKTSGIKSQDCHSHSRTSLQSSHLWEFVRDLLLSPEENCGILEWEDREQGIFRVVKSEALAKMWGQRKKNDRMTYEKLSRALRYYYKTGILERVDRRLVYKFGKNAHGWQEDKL
The note with it: protein: recombinant; tags: N-terminal GST; dsDNA, one strand shown. The method in brief: as §1

For another assay, the target named is T12, ETV3 (Homo sapiens, UniProt P41162-2 1-143).
T12 sequence: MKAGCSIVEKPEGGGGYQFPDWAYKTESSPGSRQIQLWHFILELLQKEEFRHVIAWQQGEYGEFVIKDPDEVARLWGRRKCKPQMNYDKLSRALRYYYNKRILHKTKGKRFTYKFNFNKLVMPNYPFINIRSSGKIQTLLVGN
The following applies: protein: recombinant; tags: N-terminal GST; dsDNA, one strand shown. An outline of the steps:
as §1

For the next assay, the target named is ETV6 (Homo sapiens, UniProt P41212 1-452). The note with it: protein: recombinant; tags: N-terminal GST; dsDNA, one strand shown. An outline of the steps: as §1
Chain of ETV6 (P41212 whole entry): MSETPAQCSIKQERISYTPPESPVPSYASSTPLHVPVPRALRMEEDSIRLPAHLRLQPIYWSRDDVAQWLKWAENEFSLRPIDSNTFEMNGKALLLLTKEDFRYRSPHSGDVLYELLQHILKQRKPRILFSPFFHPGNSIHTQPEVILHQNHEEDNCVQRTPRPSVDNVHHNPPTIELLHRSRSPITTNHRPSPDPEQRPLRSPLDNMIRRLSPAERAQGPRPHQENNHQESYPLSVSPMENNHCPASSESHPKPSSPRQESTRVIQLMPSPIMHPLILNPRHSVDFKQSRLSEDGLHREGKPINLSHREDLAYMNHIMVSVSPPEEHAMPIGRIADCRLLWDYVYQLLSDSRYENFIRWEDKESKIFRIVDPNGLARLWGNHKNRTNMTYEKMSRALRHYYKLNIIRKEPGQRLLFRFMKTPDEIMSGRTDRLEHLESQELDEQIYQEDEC

Chain of ETV5 (P41161 whole entry): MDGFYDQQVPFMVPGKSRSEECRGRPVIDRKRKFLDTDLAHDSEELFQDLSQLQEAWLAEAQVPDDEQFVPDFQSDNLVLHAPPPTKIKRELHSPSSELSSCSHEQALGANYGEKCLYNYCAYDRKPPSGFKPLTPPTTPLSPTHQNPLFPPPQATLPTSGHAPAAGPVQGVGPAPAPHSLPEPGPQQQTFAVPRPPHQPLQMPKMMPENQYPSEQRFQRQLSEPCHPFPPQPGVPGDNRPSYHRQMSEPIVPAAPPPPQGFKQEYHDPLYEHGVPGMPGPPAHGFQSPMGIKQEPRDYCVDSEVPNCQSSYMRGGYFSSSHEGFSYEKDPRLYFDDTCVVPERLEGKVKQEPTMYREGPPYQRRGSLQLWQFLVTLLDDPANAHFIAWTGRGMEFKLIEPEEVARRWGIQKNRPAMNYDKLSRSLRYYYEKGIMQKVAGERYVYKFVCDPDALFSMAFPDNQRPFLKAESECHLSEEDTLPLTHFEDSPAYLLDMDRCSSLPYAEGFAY
Chain of ELF4 (Q99607 whole entry): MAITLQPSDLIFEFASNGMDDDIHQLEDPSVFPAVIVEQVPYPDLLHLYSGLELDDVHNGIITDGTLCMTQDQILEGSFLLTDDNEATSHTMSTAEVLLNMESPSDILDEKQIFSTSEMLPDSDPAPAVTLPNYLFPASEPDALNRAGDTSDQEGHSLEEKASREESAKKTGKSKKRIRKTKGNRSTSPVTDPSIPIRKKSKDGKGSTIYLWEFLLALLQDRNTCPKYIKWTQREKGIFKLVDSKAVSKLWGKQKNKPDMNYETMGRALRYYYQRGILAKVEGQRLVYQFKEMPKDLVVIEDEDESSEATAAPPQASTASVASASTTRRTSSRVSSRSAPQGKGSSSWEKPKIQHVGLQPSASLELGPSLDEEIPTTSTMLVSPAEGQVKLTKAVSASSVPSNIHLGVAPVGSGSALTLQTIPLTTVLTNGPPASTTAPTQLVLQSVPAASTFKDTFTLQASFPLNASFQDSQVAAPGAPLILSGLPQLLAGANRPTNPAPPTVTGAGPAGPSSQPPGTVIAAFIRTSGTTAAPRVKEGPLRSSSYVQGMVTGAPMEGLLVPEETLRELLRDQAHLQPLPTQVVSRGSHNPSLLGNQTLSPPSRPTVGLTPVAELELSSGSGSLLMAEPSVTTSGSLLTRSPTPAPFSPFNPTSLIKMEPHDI
Chain of ETV1 (P50549 whole entry): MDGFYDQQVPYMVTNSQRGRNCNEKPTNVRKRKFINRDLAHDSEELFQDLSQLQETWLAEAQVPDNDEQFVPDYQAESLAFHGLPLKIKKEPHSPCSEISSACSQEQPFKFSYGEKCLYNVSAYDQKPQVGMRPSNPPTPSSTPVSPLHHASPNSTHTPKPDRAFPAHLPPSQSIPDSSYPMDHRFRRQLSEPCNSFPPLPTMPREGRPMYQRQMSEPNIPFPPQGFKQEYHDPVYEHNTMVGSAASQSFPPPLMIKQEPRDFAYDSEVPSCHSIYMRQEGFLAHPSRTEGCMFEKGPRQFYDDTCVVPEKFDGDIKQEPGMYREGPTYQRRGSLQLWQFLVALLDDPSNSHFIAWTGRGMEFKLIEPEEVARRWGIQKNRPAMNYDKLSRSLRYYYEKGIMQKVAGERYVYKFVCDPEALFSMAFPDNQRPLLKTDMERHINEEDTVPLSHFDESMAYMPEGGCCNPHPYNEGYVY
Chain of HSF1 (Q00613 whole entry): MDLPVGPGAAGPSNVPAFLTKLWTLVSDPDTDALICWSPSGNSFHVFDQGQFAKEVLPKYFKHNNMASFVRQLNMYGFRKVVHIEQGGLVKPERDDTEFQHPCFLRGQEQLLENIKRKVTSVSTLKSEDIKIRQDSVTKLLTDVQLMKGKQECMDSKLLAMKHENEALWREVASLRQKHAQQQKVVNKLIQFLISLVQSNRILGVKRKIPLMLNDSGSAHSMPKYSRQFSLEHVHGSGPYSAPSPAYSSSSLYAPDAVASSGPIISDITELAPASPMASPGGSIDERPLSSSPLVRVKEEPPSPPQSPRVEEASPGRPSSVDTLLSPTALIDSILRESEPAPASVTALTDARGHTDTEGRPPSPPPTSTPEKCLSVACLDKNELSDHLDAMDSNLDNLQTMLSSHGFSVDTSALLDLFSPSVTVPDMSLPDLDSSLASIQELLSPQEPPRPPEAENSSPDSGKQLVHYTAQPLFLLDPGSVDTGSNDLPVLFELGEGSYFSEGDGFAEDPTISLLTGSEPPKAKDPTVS
Chain of CRX (O43186 whole entry): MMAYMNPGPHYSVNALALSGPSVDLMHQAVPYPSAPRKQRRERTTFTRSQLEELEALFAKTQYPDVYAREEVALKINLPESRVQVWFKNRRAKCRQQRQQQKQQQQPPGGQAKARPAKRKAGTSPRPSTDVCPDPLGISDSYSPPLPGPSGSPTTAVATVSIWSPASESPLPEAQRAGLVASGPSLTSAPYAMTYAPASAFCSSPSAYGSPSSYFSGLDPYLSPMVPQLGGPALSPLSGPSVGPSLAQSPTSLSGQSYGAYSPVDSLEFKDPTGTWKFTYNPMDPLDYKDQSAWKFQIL

For the sequence TACATA, the binding signal was 1.21 fold enrichment (6-mer frequency, TF over GST control) in the assay with FEV; 1.24 fold enrichment (6-mer frequency, TF over GST control) with ETV5; 1.15 fold enrichment (6-mer frequency, TF over GST control) with HSF1; 1.36 fold enrichment (6-mer frequency, TF over GST control) with SPIC; 1.22 fold enrichment (6-mer frequency, TF over GST control) with ELF4; 1.22 fold enrichment (6-mer frequency, TF over GST control) in the assay with ELK4. For the same sequence, the binding signal in the assay with ETV2 was 1.24 fold enrichment (6-mer frequency, TF over GST control); with ELF3, 1.18 fold enrichment (6-mer frequency, TF over GST control); with CRX, 1.27 fold enrichment (6-mer frequency, TF over GST control); in the assay with ETV1 it was 1.25 fold enrichment (6-mer frequency, TF over GST control); with ERF it was 1.33 fold enrichment (6-mer frequency, TF over GST control); in the assay with ETV3L, 1.1 fold enrichment (6-mer frequency, TF over GST control). The binding signal with ETS2 is 1.27 fold enrichment (6-mer frequency, TF over GST control); with SPDEF, 1.2 fold enrichment (6-mer frequency, TF over GST control); with ETV7, 1.31 fold enrichment (6-mer frequency, TF over GST control); in the assay with ELF5, 1.16 fold enrichment (6-mer frequency, TF over GST control); in the assay with ETV3, 1.21 fold enrichment (6-mer frequency, TF over GST control); with ETV6, 1.21 fold enrichment (6-mer frequency, TF over GST control).

Source of the values: article PMC7862700, “An all-to-all approach to the identification of sequence-specific readers for epigenetic DNA modifications on cytosine”.
